Measured values published in PubChem BioAssay (Tox21).
Values joined by “and” are separate entries in the source; they are usually repeats but may differ in a detail not shown here. Equal values may be shown once. Inconclusive results are not listed. Entries that show only a call come without a potency. Where a structure was tested more than once in an assay, its records may differ in their call. Active and inactive are the calls of the source. Unless noted, calls come from the whole dose curve.

Key:
[1] = Nuclear factor erythroid 2-related factor 2/antioxidant responsive element (Nrf2/ARE) small molecule agonists: qHTS cell viability counter screen in human keratinocytes (AID 1919968; active = well fitted curve in the direction sought with a large enough effect in the repeat runs; an effect the other way counts as inactive or inconclusive; note: nearly all actives have a fitted effect of over 55% in size; note: potency is the fitted concentration of half-maximal effect)
Summary of the method: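 HaCaT ARE reporter line, 1,500 cells/well; 5 h settle, 37 C/5% CO2; cpd in DMSO pinned; 23 h exposure; CellTiter-Fluor, 1 h; fluorescence.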

[2] = Nuclear factor erythroid 2-related factor 2/antioxidant responsive element (Nrf2/ARE) small molecule agonists: luciferase reporter gene qHTS assay in human keratinocytes (AID 1919969); note: nearly all actives have a fitted effect of over 35% in size; note: potency is the fitted concentration of half-maximal effect
[3] = molecular target: Gonadotropin-releasing hormone receptor (Homo sapiens) (UniProt P30968); assay: Human gonadotropin-releasing hormone receptor (GnRHR) small molecule agonists, calcium flux assay in GnRHR-HEK293 cells (AID 1920063); note: nearly all actives have a fitted effect of over 35% in size
Summary of the method: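 GnRHR-HEK293, 1500 cells/well, 18 h 37 C/5% CO2; Ca dye 1 h 37 C; cpd pinned (DMSO), agonist mode; kinetic FL 480/540, 3 min, 1 s reads; 15 conc, n=3.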

[4] = molecular target: KiSS-1 receptor (Homo sapiens) (UniProt Q969F8); assay: Human kisspeptin (KISS1R) small molecule agonists, calcium flux assay in KISS1R-HEK293 cells (AID 1920064; active = well fitted curve in the direction sought with a large enough effect in the repeat runs; an effect the other way counts as inactive or inconclusive)
Summary of the method: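 Stable human KISS1R HEK293 line; 18 h plating, 37 C/5% CO2; calcium dye 1 h 37 C; compound pin transfer; kinetic fluorescence Ex/Em 480/540, 3 min.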

[5] = G protein-coupled receptor (GPCR) small molecule agonists, calcium flux assay: HEK293 wild type cell line counter screen (AID 1920065)
Summary of the method: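 Kinetic fluorescence at Ex/Em 480/540, recorded every second over 3 min, served as the read-out after compound addition. Each compound was tested at 15 concentrations in triplicate on cells pre-loaded with calcium dye for 1 h.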

[6] = p53 small molecule agonists, cell-based qHTS assay with human liver microsomes (AID 1963577);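 note: p53 response element beta-lactamase reporter cells with liver microsomes plus NADPH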
Summary of the method: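 p53RE-bla cells; 5 h settle, 37 C/5% CO2; cpd + HLM 0.5 mg/mL + NADPH 0.5 mg/mL (final); 16 h 37 C; LiveBLAzer 2 h RT dark; fluorescence readout.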

[7] = p53 small molecule agonists, cell-based qHTS assay with rat liver microsomes (AID 1963578)
Summary of the method: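 Rat liver microsome activation: microsomes 0.5 mg/mL, NADPH 0.5 mg/mL final; p53RE-bla cells, 16 h 37 C; LiveBLAzer readout, 2 h RT dark.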

[8] = p53 small molecule agonists, cell-based qHTS assay with human liver microsomes: qHTS cell viability counter screen (AID 1963579); note: nearly all actives have a fitted effect of over 45% in size; note: potency is the fitted concentration of half-maximal effect
Summary of the method: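 Luminescent CellTiter-Glo read-out, 30 min at room temperature, gauged cytotoxicity in p53RE-bla cells exposed 16 h at 37 C to DMSO-dissolved compounds with metabolic activation by human liver microsomes and NADPH, each 0.5 mg/mL final.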

[9] = p53 small molecule agonists, cell-based qHTS assay with rat liver microsomes: qHTS cell viability counter screen (AID 1963580); note: nearly all actives have a fitted effect of over 45% in size; note: potency is the fitted concentration of half-maximal effect
Summary of the method: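 p53RE-bla HCT-116 cells (4,000/well) rested 5 h at 37 C, then given Tox21 compounds in DMSO with rat liver microsomes (0.5 mg/mL final) plus NADPH (0.5 mg/mL final) for 16 h at 37 C. Viability read by CellTiter-Glo luminescence after 30 min at room temperature.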

[10] = p53 small molecule agonists, cell-based qHTS assay: qHTS cell viability counter screen (AID 1963581); note: nearly all actives have a fitted effect of over 45% in size
Summary of the method: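 HCT-116 p53RE-bla cells, 4,000/well, plated 5 h before compound pin transfer; 16 h at 37 C; bla substrate 2 h RT; then CellTiter-Glo, 30 min RT, luminescence.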

[11] = p53 small molecule agonists, cell-based qHTS assay (AID 1963582; active = well fitted activation curve with a large enough effect in the signal ratio in the repeat runs, not every such curve was filed as active; the % refers to the signal ratio; note: potency is the fitted concentration of half-maximal effect)
Summary of the method: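 Reporter line: p53RE-bla. Pre-incubation 5 h, 37 C, 5% CO2; compound (DMSO, pin tool) 16 h, 37 C; B/G FRET substrate 2 h RT; fluorescence intensity read.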

[12] = molecular target: 5-hydroxytryptamine receptor 2A (Homo sapiens) (UniProt P28223); assay: 5-hydroxytryptamine receptor 2A (HTR2A) small molecule antagonists, cell-based qHTS assay (AID 1963586); note: nearly all actives have a fitted effect of over 45% in size; note: potency is the fitted concentration of half-maximal effect
Summary of the method: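 Antagonist-mode intracellular calcium assay: DOI (4 nM) added after 5 min compound pre-incubation at room temperature to dye-loaded HTR2A-CHO cells. Fluorescence followed for 3 min, sampled every second.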

[13] = molecular target: 5-hydroxytryptamine receptor 2A (Homo sapiens) (UniProt P28223); assay: 5-hydroxytryptamine receptor 2A (HTR2A) small molecule agonists, cell-based qHTS assay (AID 1963587); note: nearly all actives have a fitted effect of over 30% in size; note: potency is the fitted concentration of half-maximal effect
Summary of the method: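 HTR2A-CHO cells, plated 18 h at 37 C/5% CO2, dye-loaded 1 h at 37 C; compounds in DMSO added by pin tool (agonist mode). Intracellular calcium flux read as kinetic fluorescence on FDSS over 2 min at 1 s intervals.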

[14] = molecular target: Muscarinic acetylcholine receptor M1 (Homo sapiens) (UniProt P11229); assay: Cholinergic receptor muscarinic 1 (CHRM1) small molecule antagonists, cell-based qHTS assay (AID 1963588); note: nearly all actives have a fitted effect of over 40% in size
Summary of the method: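 CHRM1-CHO calcium-flux assay, antagonist mode. Cells were seeded 18 h, dye-loaded 1 h at 37 C and given compound for 5 min at RT, then acetylcholine was added at 50nM. FDSS fluorescence was read 3 min; 15 concentrations, three runs.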

[15] = molecular target: Muscarinic acetylcholine receptor M1 (Homo sapiens) (UniProt P11229); assay: Cholinergic receptor muscarinic 1 (CHRM1) small molecule agonists, cell-based qHTS assay (AID 1963589); note: nearly all actives have a fitted effect of over 35% in size
Summary of the method: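 Human M1 in stable CHO line; 18 h plating, 1 h dye load 37 C; cpd added (agonist mode); Ca2+ fluorescence kinetic read, 1 s intervals; 15 conc, 3 runs.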

[16] = cAMP Responsive Elements (CRE) small molecule antagonists, cell-based qHTS assay (AID 1963591; active = well fitted inhibition curve with a large enough effect in the signal ratio in the repeat runs, not every such curve was filed as active; the % refers to the signal ratio)
Summary of the method: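 Beta-lactamase reporter read by FRET substrate (LiveBLAzer B/G) after 2 h at room temperature. CRE-bla HEK293T cells had received compound plus 0.25 uM (final) NKH477 for 3 h at 37 °C.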

[17] = molecular target: Beta-2 adrenergic receptor (Homo sapiens) (UniProt P07550); assay: Adrenergic beta2 receptor (ADRB2) small molecule antagonists, cell-based qHTS assay (AID 1963592); note: series mostly up to about 92 µM; nearly all actives have a fitted effect of over 50% in size
Summary of the method: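 Cells (CHO, stable ADRB2 overexpression) incubated 18-20hr at 37C; compounds added from DMSO; agonist mix (1nM isoproterenol, 100uM IBMX, 25uM Ro-20-1724) added; 0.5hr RT; d2-cAMP and anti-cAMP-cryptate added; 1hr RT; 665/615 nm read.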

[18] = molecular target: D(2) dopamine receptor (Homo sapiens) (UniProt P14416); assay: Dopamine D2 receptor (DRD2) small molecule agonists, cell-based qHTS assay (AID 1963594); note: nearly all actives have a fitted effect of over 35% in size
Summary of the method: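 HEK293 cells stably expressing DRD2 were cultured 24 h at 37 C, then given Ro20-1724 (0.1 mM final) and compounds for 10 min at room temperature. NKH477 (200nM) was then added for 30 min. cAMP was read by HTRF.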

[19] = molecular target: D(2) dopamine receptor (Homo sapiens) (UniProt P14416); assay: Dopamine D2 receptor (DRD2) small molecule antagonists, cell-based qHTS assay (AID 1963595; active = well fitted inhibition curve with a large enough effect in the signal ratio in the repeat runs, with a control signal flat; the % refers to the signal ratio; note: potency is the fitted concentration of half-maximal effect)
Summary of the method: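 HEK293 cells stably expressing DRD2 were preincubated with 0.1 mM Ro20-1724, then with compound for 10 min at room temperature. Cells were stimulated with 200 nM NKH477 plus 12 nM quinpirole for 30 min, and cAMP was read by HTRF.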

[20] = cAMP Responsive Elements (CRE) small molecule agonists, cell-based qHTS assay (AID 1963590)
Summary of the method: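 HEK 293T CRE-bla, 2,000 cells/well, 18 h preincubation 37 C/5% CO2; cpds (DMSO) pinned, 3 h; LiveBLAzer B/G FRET substrate, 2 h RT.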

Sequence of 5-hydroxytryptamine receptor 2A (Homo sapiens) (P28223 whole entry, looked up): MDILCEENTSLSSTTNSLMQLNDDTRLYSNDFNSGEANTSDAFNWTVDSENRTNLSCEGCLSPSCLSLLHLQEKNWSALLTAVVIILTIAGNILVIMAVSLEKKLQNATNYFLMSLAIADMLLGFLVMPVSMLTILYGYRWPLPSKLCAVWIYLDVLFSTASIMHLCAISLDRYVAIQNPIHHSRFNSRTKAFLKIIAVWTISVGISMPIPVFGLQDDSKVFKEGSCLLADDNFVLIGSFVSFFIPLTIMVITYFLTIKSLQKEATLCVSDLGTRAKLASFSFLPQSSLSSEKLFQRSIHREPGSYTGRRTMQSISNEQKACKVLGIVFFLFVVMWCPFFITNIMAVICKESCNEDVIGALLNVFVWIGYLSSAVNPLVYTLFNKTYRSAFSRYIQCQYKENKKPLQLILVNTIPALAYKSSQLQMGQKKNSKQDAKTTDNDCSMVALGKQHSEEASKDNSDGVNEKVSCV
Sequence of Muscarinic acetylcholine receptor M1 (Homo sapiens) (P11229 whole entry, looked up): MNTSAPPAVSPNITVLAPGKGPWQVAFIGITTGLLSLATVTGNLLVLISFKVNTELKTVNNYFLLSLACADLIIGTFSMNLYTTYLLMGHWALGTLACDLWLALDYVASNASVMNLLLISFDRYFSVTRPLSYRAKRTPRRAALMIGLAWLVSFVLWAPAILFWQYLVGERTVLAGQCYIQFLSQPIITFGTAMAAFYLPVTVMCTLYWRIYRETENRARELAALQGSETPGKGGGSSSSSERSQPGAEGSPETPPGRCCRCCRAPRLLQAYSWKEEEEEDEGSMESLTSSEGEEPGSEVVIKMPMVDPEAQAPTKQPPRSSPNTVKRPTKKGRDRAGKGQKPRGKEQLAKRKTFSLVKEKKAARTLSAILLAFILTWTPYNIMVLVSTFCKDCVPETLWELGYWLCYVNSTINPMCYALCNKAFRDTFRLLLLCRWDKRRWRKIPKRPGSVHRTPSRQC
Sequence of Gonadotropin-releasing hormone receptor (Homo sapiens) (P30968 whole entry, looked up): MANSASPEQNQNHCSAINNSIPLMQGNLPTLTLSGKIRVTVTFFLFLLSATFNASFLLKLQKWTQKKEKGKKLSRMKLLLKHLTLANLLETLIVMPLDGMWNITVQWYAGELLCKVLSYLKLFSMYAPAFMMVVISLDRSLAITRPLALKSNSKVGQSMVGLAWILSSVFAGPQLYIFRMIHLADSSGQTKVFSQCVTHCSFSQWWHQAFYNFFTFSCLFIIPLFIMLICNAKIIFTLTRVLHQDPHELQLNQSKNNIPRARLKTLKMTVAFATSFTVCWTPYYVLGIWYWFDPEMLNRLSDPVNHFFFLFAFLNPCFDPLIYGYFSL
Sequence of KiSS-1 receptor (Homo sapiens) (Q969F8 whole entry, looked up): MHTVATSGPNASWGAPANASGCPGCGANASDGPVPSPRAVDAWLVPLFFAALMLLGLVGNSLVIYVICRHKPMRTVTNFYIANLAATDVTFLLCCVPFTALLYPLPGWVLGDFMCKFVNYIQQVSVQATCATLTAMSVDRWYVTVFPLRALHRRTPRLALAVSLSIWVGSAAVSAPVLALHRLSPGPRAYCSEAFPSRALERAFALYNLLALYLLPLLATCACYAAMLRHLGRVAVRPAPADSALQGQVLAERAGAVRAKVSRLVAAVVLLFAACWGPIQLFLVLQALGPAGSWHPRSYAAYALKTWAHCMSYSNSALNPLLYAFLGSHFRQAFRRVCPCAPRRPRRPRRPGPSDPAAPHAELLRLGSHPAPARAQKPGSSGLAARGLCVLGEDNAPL
Sequence of Beta-2 adrenergic receptor (Homo sapiens) (P07550 whole entry, looked up): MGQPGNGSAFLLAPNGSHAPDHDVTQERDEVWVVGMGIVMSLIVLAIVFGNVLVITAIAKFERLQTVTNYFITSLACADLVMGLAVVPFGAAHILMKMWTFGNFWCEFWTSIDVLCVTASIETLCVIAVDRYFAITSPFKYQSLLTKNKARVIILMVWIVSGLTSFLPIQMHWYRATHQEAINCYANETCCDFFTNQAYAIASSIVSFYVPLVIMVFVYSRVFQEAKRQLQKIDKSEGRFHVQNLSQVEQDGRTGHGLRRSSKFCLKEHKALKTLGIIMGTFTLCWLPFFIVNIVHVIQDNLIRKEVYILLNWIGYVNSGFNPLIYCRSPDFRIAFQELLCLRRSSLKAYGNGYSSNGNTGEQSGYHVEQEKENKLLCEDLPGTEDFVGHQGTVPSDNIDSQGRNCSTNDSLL
Sequence of D(2) dopamine receptor (Homo sapiens) (P14416 whole entry, looked up): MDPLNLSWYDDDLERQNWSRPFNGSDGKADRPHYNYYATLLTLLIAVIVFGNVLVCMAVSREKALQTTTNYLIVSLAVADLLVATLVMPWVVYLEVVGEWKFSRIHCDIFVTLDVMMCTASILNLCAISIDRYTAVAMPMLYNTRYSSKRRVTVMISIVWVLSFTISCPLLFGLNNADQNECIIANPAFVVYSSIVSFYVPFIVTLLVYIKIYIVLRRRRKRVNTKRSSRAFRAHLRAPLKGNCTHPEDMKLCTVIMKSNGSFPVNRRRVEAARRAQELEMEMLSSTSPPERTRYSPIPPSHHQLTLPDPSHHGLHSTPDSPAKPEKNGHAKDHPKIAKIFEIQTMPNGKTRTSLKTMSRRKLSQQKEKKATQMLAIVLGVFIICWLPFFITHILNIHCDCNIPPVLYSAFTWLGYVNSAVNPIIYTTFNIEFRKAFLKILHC

Row | SMILES | Potency [1] | Potency [2] | Potency [3] | Potency [4] | Potency [5] | Potency [6] | Potency [7] | Potency [8] | Potency [9] | Potency [10] | Potency [11] | Potency [12] | Potency [13] | Potency [14] | Potency [15] | Potency [16] | Potency [17] | Potency [18] | Potency [19] | Potency [20]
1 | O=[N+]([O-])c1ccc(CCO)cc1 | inactive | inactive | inactive | inactive | inactive | inactive | inactive | inactive | inactive | inactive | inactive | inactive | inactive | inactive | inactive | inactive | inactive | inactive | inactive | 
2 | C=C1C[C@H]2[C@@H]3C=C(C)C4=CC(=O)CC[C@]4(C)[C@H]3CC[C@]2(C)[C@@]1(OC(C)=O)C(C)=O | inactive | inactive | inactive | inactive | inactive | inactive | inactive | inactive | inactive | inactive | inactive | inactive | inactive | inactive | inactive |  | inactive | inactive | inactive | 
3 | C=C(C)C(=O)OCCCCCCOC(=O)C(=C)C | inactive | inactive | inactive | inactive | inactive | inactive | inactive | inactive | inactive | inactive | inactive | inactive | inactive |  | inactive | inactive | inactive | inactive | inactive | inactive
4 | CCCCCCCCC(=O)OCC | inactive | inactive | inactive | inactive | inactive | inactive | inactive | inactive | inactive | inactive | inactive | inactive | inactive |  | inactive | inactive |  | inactive | inactive | inactive
5 | CCCCCCCCCC/C=C/C#N | inactive | inactive | inactive | inactive | inactive | inactive | inactive | inactive | inactive | inactive | inactive | inactive | inactive |  | inactive | inactive | inactive | inactive | inactive | inactive
6 | CCCCCC(C)=O | inactive | inactive and 27.3 µM (active) | inactive | inactive | inactive | inactive | inactive | inactive and 12.9 µM (active) | inactive and 28.9 µM (active) | inactive | inactive | inactive | inactive | inactive |  | inactive | inactive | inactive | inactive | inactive
7 | CCC(C)C1CCCCC1=O (centres undefined) | inactive | inactive | inactive | inactive | inactive | inactive | inactive | inactive | inactive | inactive | inactive | inactive | inactive |  | inactive | inactive | inactive | inactive | inactive | 
8 | C[C@@H](O)[C@H]1C(=O)N2C(C(=O)O)=C([C@H]3CCCO3)S[C@H]12 | inactive | inactive | inactive | inactive | inactive | inactive | inactive | inactive | inactive | inactive | inactive | inactive | inactive |  | inactive | inactive | inactive | inactive | inactive | inactive
9 | OCC1(CO)COCOC1 | inactive | inactive | inactive | inactive | inactive | inactive | inactive | inactive | inactive | inactive | inactive | inactive | inactive |  | inactive | inactive |  | inactive | inactive | inactive
10 | ON=C1CCCCC1 | inactive | inactive and 68.6 µM (active) | inactive | inactive | inactive | inactive | inactive | inactive | inactive | inactive | inactive | inactive | inactive |  | inactive | inactive | inactive | inactive | inactive | inactive
11 | O=C1NC(c2ccccc2)(c2ccccc2)C(=O)N1COP(=O)(O)O | inactive | inactive | inactive | inactive | inactive | inactive | inactive | inactive | inactive | inactive | inactive | inactive | inactive |  | inactive | inactive | inactive |  |  | inactive
12 | O=C1C=CC(=O)O1 | inactive | inactive | inactive | inactive | inactive | inactive | inactive | inactive | inactive | inactive | inactive | inactive | inactive |  | inactive | inactive | inactive | inactive | inactive | 
13 | O=Nc1ccc(Nc2ccccc2)cc1 | 27.4 µM (active) | 9.74 µM (active) and 24.3 µM (active) | inactive | inactive | inactive | inactive | inactive | inactive and 36.3 µM (active) | 40.8 µM (active) | inactive | 43.4 µM (active) | 844 nM (active) and 5.3 µM (active) | 0.391 µM (active) |  | inactive |  |  | inactive | 54.5 µM (active) | 
14 | NCCC(O)(P(=O)(O)O)P(=O)(O)O | inactive | inactive | inactive | inactive | inactive | inactive | inactive | inactive | inactive | inactive | inactive | inactive | inactive |  | inactive | inactive | inactive | inactive | inactive | inactive
15 | C1C[C@@H]2[C@H]3CC[C@H](C3)[C@@H]2C1 | inactive | inactive | inactive | inactive | inactive | inactive | inactive | inactive | inactive | inactive | inactive | inactive |  | inactive | inactive | inactive | inactive | inactive |  | inactive
